Measurements as given in the supplement of paper PMC10849652.
About 7,900 targets were measured; listed, in parts, are those with a hit and a random draw of the rest. About 0.6% of all pairs of compound and target were hits.

What follows are targets tested with O=C1NC(=O)C(c2cnc3ccccn23)=C1c1cn2c3c(cc(F)cc13)CN(C(=O)N1CCCCC1)CC2 (assay: log2 fold change, soluble protein after heating vs DMSO (PISA); higher = thermal stabilisation; K562 cells, 10 uM, 30 min; active = over 0.2 and 3.5 SD of the protein, either way, in both replicates (recomputed)).
How it was run: (§1)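 Soluble protein was quantified by TMTpro 16plex LC-MS/MS after channel sums were equalised. It was obtained as the supernatant after 21,000xg for 90 min from pooled aliquots of K562 cells (2×10^6 cells/mL, 10 μM compound, 30 min) heated for 3 min across 48°C-58°C and extracted in PBS with 0.5% NP-40 at 4°C. Thermal stability values are relative to control samples and come from duplicates. They are given as log2 fold changes.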

UniProt Q96F25, sequence (Q96F25 whole entry, looked up): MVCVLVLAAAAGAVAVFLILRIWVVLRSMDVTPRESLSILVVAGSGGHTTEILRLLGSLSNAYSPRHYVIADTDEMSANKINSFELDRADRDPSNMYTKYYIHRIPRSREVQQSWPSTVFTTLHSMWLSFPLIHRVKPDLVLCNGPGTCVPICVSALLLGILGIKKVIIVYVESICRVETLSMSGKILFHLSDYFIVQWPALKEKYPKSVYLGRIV
UniProt Q9H0E9, sequence (Q9H0E9 whole entry, looked up): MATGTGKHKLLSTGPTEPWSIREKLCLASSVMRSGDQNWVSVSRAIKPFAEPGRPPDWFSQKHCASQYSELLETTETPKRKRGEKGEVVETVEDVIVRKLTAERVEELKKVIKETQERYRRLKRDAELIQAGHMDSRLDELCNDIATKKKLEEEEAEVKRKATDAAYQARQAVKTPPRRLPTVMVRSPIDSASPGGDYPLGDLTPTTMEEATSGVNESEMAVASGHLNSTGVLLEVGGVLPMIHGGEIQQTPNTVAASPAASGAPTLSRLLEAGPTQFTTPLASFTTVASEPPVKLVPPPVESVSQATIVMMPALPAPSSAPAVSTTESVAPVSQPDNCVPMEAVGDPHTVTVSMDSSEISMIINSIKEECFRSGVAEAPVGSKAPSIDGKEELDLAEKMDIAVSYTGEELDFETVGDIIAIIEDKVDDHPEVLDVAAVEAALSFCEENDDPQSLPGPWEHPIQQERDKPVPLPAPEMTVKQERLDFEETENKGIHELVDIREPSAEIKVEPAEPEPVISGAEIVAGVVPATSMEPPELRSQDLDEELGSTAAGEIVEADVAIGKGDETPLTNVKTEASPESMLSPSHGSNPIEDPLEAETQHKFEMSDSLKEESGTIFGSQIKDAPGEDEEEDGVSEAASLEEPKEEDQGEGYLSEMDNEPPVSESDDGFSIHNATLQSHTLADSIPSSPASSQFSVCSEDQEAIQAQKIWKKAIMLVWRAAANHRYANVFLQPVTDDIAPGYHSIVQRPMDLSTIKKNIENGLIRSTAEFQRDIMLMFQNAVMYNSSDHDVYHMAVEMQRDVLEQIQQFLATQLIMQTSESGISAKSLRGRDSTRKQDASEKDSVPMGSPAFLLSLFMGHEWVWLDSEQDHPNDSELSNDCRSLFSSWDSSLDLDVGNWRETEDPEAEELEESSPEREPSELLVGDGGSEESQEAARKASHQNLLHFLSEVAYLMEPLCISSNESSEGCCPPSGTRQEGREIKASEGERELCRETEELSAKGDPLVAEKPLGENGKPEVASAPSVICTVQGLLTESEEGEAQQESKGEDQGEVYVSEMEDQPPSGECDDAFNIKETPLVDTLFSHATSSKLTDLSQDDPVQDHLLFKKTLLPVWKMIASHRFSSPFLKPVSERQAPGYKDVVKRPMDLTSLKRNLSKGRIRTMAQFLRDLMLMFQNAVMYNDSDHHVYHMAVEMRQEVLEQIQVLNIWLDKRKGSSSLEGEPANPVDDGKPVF
UniProt Q99758, sequence (Q99758 whole entry, looked up): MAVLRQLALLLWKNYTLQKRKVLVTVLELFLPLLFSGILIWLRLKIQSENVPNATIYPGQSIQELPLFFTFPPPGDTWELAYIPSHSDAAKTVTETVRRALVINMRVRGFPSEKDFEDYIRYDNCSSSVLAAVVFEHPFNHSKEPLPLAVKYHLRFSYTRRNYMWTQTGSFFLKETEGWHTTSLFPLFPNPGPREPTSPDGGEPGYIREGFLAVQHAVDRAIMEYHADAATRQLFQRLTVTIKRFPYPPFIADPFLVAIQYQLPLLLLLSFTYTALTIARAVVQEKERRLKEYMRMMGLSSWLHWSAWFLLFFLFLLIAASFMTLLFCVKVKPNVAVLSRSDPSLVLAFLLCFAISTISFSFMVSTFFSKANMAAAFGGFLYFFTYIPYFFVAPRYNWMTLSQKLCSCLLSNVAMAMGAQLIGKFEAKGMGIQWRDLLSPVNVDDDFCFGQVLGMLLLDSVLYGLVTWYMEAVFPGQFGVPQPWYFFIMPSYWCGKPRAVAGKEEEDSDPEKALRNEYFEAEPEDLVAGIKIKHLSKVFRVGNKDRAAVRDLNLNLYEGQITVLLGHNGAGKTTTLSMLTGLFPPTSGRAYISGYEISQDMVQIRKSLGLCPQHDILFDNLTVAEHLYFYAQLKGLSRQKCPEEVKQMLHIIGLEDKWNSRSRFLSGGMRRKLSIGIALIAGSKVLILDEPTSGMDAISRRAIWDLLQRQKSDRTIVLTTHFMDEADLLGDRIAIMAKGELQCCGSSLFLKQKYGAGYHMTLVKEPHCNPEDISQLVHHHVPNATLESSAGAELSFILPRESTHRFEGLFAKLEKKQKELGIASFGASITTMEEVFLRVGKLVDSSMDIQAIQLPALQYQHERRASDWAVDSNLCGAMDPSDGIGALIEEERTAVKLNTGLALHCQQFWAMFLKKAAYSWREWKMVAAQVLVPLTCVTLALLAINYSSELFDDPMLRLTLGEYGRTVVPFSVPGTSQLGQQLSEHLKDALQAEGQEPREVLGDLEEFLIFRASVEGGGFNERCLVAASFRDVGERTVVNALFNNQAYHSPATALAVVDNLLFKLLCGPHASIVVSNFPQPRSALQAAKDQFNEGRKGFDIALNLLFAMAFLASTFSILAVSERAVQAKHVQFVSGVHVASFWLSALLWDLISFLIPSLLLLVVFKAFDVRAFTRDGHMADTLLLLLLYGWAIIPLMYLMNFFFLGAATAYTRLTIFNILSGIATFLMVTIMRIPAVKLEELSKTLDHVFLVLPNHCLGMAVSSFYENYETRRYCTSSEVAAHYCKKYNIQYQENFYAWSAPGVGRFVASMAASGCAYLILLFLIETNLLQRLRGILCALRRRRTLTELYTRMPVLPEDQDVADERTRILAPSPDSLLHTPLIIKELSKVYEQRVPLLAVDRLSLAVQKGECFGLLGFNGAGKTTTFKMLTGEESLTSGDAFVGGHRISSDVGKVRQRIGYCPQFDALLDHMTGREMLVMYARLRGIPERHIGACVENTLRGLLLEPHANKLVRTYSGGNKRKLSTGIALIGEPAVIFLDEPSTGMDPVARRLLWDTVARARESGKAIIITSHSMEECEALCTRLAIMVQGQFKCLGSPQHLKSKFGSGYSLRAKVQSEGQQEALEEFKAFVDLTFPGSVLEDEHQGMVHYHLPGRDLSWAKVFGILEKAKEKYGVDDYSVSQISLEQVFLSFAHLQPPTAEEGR
UniProt Q9BX63, sequence (Q9BX63 whole entry, looked up): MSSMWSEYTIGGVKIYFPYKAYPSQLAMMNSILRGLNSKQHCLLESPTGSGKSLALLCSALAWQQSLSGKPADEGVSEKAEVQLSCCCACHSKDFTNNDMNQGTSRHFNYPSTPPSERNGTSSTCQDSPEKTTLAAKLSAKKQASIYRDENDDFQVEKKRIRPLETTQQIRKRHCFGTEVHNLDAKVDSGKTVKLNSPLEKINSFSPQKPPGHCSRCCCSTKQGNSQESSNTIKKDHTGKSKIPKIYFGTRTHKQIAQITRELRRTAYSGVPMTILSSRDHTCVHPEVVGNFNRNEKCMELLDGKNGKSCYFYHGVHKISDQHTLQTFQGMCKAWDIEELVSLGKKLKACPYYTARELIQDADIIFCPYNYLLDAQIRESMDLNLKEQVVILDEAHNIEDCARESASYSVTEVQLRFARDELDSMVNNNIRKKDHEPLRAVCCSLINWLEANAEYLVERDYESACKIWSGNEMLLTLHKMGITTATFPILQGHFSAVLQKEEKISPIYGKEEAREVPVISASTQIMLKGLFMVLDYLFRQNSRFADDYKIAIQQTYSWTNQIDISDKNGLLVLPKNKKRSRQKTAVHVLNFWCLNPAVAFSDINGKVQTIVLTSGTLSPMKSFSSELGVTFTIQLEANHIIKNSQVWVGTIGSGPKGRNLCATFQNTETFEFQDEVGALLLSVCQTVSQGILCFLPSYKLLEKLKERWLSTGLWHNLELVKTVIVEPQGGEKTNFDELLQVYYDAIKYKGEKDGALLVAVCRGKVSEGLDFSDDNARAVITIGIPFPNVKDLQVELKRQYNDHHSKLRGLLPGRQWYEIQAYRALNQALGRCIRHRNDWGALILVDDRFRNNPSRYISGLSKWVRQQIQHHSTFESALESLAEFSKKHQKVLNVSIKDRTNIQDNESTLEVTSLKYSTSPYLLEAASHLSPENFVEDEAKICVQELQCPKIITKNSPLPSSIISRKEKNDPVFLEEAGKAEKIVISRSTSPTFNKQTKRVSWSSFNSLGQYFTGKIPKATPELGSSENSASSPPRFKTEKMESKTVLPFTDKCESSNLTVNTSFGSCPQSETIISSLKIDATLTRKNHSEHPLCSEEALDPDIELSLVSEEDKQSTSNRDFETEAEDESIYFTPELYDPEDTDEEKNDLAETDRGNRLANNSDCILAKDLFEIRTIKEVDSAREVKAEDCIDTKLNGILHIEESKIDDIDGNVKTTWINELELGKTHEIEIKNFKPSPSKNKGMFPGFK
UniProt P05091, sequence (P05091 whole entry, looked up): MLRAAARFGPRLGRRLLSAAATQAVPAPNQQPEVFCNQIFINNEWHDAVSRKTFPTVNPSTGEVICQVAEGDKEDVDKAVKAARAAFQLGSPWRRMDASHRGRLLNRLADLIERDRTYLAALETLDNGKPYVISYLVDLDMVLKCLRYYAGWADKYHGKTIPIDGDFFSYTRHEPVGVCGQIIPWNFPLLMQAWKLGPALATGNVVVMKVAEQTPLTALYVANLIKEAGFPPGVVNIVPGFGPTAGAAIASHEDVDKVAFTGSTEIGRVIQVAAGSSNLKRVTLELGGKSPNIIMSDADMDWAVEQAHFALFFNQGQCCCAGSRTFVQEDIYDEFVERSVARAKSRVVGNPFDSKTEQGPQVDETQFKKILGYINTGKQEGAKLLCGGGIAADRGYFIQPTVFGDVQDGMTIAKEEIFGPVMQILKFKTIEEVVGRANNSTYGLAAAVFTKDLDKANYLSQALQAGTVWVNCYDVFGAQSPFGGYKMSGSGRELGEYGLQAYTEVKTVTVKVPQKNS
UniProt P55008, sequence (P55008 whole entry, looked up): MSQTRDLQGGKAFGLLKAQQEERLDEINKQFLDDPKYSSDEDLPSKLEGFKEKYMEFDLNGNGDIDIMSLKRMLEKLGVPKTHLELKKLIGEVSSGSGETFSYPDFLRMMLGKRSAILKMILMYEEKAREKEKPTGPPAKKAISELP

log2 fold change, inactive:
BRIP1 (UniProt Q9BX63) -0.07
ADPRH (UniProt P54922) -0.104
ARRDC1 (UniProt Q8N5I2) -0.008
ARHGAP25 isoform 4 (UniProt P42331) 0.021
BSCL2 isoform 4 (UniProt Q96G97) 0.033
BRD8 isoform 2 (UniProt Q9H0E9) 0.102
AIF1 (UniProt P55008) 0.068
BRMS1 (UniProt Q9HCU9) -0.033
ABCA3 (UniProt Q99758) 0.134
ADAM15 (UniProt Q13444) 0.031
ABCA4 (UniProt P78363) -0.041
ABHD11 (UniProt Q8NFV4) -0.159
AASDH (UniProt Q4L235) -0.064
ADD1 isoform 4 (UniProt P35611) 0.027
AGAP3 isoform 4 (UniProt Q96P47) 0.127
ALG14 (UniProt Q96F25) 0.061
ARFIP1 isoform 2 (UniProt P53367) -0.062
ACSL6 isoform 1 (UniProt Q9UKU0) -0.421
BRAF (UniProt P15056) -0.007
ALDH2 isoform 2 (UniProt P05091) 0.051

Each target was assayed with c1cc(OCCN2CCCCC2)cc(-c2n[nH]c3ccc(-c4nnc[nH]4)cc23)c1 in the same assay as above.
How it was run: as §1

log2 fold change, inactive:
BRIP1 (UniProt Q9BX63) 0.077
AUH (UniProt Q13825) 0.003
ARRDC1 (UniProt Q8N5I2) -0.001
ARHGAP25 isoform 4 (UniProt P42331) -0.049
BRD8 isoform 2 (UniProt Q9H0E9) -0.09
BRMS1 (UniProt Q9HCU9) -0.178
ATXN3 isoform 1 (UniProt P54252) -0.015
ABCA3 (UniProt Q99758) 0
ATXN7L3 isoform 2 (UniProt Q14CW9) 0.051
ABCA4 (UniProt P78363) 0.157
ABHD11 (UniProt Q8NFV4) -0.009
AGAP3 isoform 4 (UniProt Q96P47) -0.18
ALG14 (UniProt Q96F25) -0.123
AZI2 (UniProt Q9H6S1) -0.028
BRAF (UniProt P15056) -0.067
ALDH2 isoform 2 (UniProt P05091) -0.36
AARSD1 (UniProt Q9BTE6) 0.066

These targets were tested with c1cn2cc(-c3ccc4cn[nH]c4c3)nc(Nc3ccc(N4CCOCC4)cc3)c2n1 [entospletinib] in the same assay as above.
How it was run: as §1

log2 fold change, inactive:
BRIP1 (UniProt Q9BX63) -0.055
AUH (UniProt Q13825) -0.068
ARRDC1 (UniProt Q8N5I2) -0.014
ARHGAP25 isoform 4 (UniProt P42331) 0.073
BRD8 isoform 2 (UniProt Q9H0E9) 0.045
BRMS1 (UniProt Q9HCU9) 0.078
ATXN3 isoform 1 (UniProt P54252) 0.058
ABCA3 (UniProt Q99758) 0.141
ATXN7L3 isoform 2 (UniProt Q14CW9) 0.494
ABCA4 (UniProt P78363) -0.079
ABHD11 (UniProt Q8NFV4) 0.006
AGAP3 isoform 4 (UniProt Q96P47) 0.036
ALG14 (UniProt Q96F25) -0.063
AZI2 (UniProt Q9H6S1) -0.142
BRAF (UniProt P15056) 0.035
ALDH2 isoform 2 (UniProt P05091) 0.118
AARSD1 (UniProt Q9BTE6) -0.371
